Data: PubChem BioAssay AID1851 (National Center for Advancing Translational Sciences (NCATS), 2009)
About 2,600 (16%) of roughly 16,000 compounds were called active. Not shown: some 20% with an inconclusive outcome. Calls come from the whole dose curve; as a rule, active = well fitted curve in the direction sought with a large enough effect; inconclusive = small, poorly fitted or top-dose-only effect, or effect the other way; inactive = no such curve, though single readings can be large or run the other way. A selection follows.

target: Cytochrome P450 2D6 (Homo sapiens) (UniProt P10635); assay: Cytochrome panel assay with activity outcomes; conditions: recombinant CYP, pro-luciferin dealkylation, luminescence, p450-cyp2d6; series mostly up to 57.1 µM; activity, negative = inhibition: at the top concentration
Sequence (P10635 whole entry, looked up): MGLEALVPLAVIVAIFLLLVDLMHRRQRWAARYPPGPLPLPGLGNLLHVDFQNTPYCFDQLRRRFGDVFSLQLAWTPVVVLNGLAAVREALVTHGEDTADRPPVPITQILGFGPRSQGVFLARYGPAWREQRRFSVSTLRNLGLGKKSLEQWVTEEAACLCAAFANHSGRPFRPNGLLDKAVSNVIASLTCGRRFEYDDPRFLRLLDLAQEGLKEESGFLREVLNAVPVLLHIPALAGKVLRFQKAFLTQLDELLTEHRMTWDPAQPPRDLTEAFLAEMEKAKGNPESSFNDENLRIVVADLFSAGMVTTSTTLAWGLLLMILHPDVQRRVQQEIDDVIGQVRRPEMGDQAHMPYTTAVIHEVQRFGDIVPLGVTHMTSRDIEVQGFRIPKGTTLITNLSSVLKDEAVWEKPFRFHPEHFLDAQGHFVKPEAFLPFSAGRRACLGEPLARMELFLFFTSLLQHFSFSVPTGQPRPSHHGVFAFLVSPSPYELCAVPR
% is set by controls: 0 for no effect and ±100 for the full control effect.

Row | SMILES | AC50 | activity, negative = inhibition
1 | COCCNc1nc(SCc2ccccc2)nc2sc3c(c12)CCC3 |  | -18.8% (inactive)
2 | CCNc1ncc2nc(CCc3ccccc3)c(=O)n(CCOC)c2n1 | 0.398 µM (active) | 
3 | COCC(=O)N1CCC[C@@]2(CCN(Cc3ccccc3)C2)C1 | 6.31 µM (active) | 
4 | Cc1ccccc1CN1C2=NCCN2C(=O)C2=C1CCN(Cc1ccccc1)C2 |  | -16.1% [at 11.4 µM] (inactive)
5 | CCNCc1cc(OCC)c(OCC(=O)NCCc2ccccc2)cc1Cl | 12.6 µM (active) | 
6 | CCOc1ccc(NC(=O)CN2CCN(S(=O)(=O)c3ccc(Cl)cc3)CC2)cc1 |  | -13% (inactive)
7 | CCC/C=C(\CCC)C(NS(=O)(=O)c1ccc(C(F)(F)F)cc1)c1ccc(C(=O)OC)cc1 (stereo not drawn) |  | 2.44% (inactive)
8 | CC1=C[N+](=O)c2ccccc2[N+]1=O |  | 22.3% [at 11.4 µM] (inactive)
9 | FC(F)(F)c1ccccc1-c1nc(NC2CCNCC2)c2ccccc2n1 |  | 6.57% (inactive)
10 | O=c1cnc2cnc(N3CCOCC3)nc2n1CCc1ccccc1 |  | -11% (inactive)
11 | O=c1nc(-c2ccccc2)cn[nH]1 |  | 5.87% (inactive)
12 | COc1ccc(NC(=O)COC(=O)Cn2c(C)nc3ccccc32)cc1OC |  | 16.2% (inactive)
13 | O=C(O)C1CCC(=O)N(C2CC2)C1c1ccccc1 (stereo not drawn) |  | 21.6% (inactive)
14 | COc1ccc(C2C3=C(CC(C)(C)CC3=O)Oc3ncn(CC(C)C)c(=N)c32)cc1 (stereo not drawn) | 1 µM (active) | 
15 | CCOc1ccc(C(=O)Nc2ccc(NC(=O)c3ccco3)c(Cl)c2)cc1Br |  | 0.903% (inactive)
16 | CCN(CC)S(=O)(=O)c1ccc2c(c1)nc(SCC(=O)N1CCOCC1)n2-c1ccccc1OC |  | -5.25% (inactive)
17 | Cc1cccc(N/C(N)=N/c2nc(C)cc(C)n2)c1 | 2.82 µM (active) | 
18 | Cc1ccc(N=Cc2cc(C)n(C3CCCC3)c2C)cc1 | 15.8 µM (active) | 
19 | COC(=O)c1ccc(NC(=O)c2ccccc2NS(=O)(=O)c2ccccc2)cc1 | 15.8 µM (active) | 
20 | CCOC(=O)C(NC(=O)CC)(Nc1sc2c(c1C(=O)OC)CCN(C)C2)C(F)(F)F (stereo not drawn) |  | -1.69% (inactive)
21 | O=C(c1csnn1)N1CCC[C@@]2(CCN(Cc3nccs3)C2)C1 | 5.01 µM (active) | 
22 | CCCCn1cnc2c(cnn2-c2ccc(F)cc2)c1=O |  | -12.2% (inactive)
23 | COc1ccc2c(c1)CCCC21NC(=O)N(CC(N)=O)C1=O (stereo not drawn) |  | 11.4% (inactive)
24 | O=C(NCCC[N+]1=CC=N[C@H]1c1ccccc1)N1CCCc2nc(-c3ccc(Br)cc3)ccc21 | 0.0794 µM (active) | 
25 | Cn1nnnc1SCc1ccc(C(=O)Nc2ccc(Br)cc2)cc1 |  | -9.28% (inactive)
26 | COc1ccc(-n2ncc3c(NCC4CCCO4)ncnc32)cc1 (stereo not drawn) |  | -3.61% (inactive)
27 | CCC(=O)Nc1nonc1-c1nc2ccccc2n1N(C(=O)CC)C(=O)CC |  | 2.61% (inactive)

Row | SMILES | AC50 | activity, negative = inhibition
28 | O=c1c2ccccc2nnn1CSc1nnc(COc2ccc(Cl)cc2)n1Cc1ccco1 |  | -20.5% (inactive)
29 | O=C1C2=C(NC(=S)NC2c2ccc(Cl)cc2)NC(c2ccc(Cl)cc2)N1c1ccc(Cl)cc1 (stereo not drawn) | 15.8 µM (active) | 
30 | CCCC(=O)Nc1nc(-c2ccc3c(c2)CCN3S(C)(=O)=O)cs1 |  | -1.01% (inactive)
31 | O=C(c1cc2sccc2n1Cc1ccccc1)N1CCN(c2nc3ccccc3s2)CC1 |  | -20.2% (inactive)
32 | O=C(Nc1cccc([N+](=O)[O-])c1)c1ccc(CSc2ccccc2)cc1 |  | -4.86% (inactive)
33 | COc1ccc(-c2nc3cnc(N4CCNCC4)nc3n(C)c2=O)cc1 |  | -2.18% (inactive)
34 | O=C(c1cccc(F)c1)N1CCC2(CCCN(c3ccc(-c4ccccc4)cc3)C2)CC1 |  | 3.09% (inactive)
35 | Cc1csc(NC(=O)CCNS(=O)(=O)c2ccc3c(c2)c(=O)n(C)c(=O)n3C)n1 |  | -6.75% (inactive)
36 | CN(Cc1ccco1)c1ncnc2ccc(-c3ccccc3C#N)cc12 | 15.8 µM (active) | 
37 | COc1ccc2nc(/N=C\N(C)C)sc2c1 |  | -10.1% (inactive)
38 | N#CCCn1c(=O)c(-c2ccccc2)nc2cnc(OCc3ccccc3)nc21 |  | 0.297% (inactive)
39 | Nc1cc(C(=O)O)[nH]c(=O)n1 |  | 6.45% [at 11.4 µM] (inactive)
40 | NC(=S)SCCC(=O)O |  | 4.51% [at 11.4 µM] (inactive)
41 | Fc1ccc(-c2[nH]ncc2-c2nnnn2-c2ccccc2)c(F)c1 |  | 15.9% (inactive)
42 | C[N@+]1(CCC(=O)c2ccccc2)CC[C@H]2CC[C@H](C2)C1 |  | 10.5% [at 11.4 µM] (inactive)
43 | CCN(CC)S(=O)(=O)c1ccc(NC(=O)COC(=O)c2ccc(Br)o2)cc1 | 3.16 µM (active) | 
44 | COCCNc1ccnc(-c2ccccc2C(F)(F)F)n1 |  | 2.1% (inactive)
45 | O=C(Nc1ncc(Cc2cccc(Cl)c2)s1)C1=NCCN1 |  | -16.7% (inactive)
46 | COC(=O)N1CCC[C@@]2(CCN(C(c3ccccc3)c3ccccc3)C2)C1 | 2 µM (active) | 
47 | COC(=O)CNC(c1ccccc1Cl)c1cc(Br)ccc1NC(=O)CCN1CCOCC1 (stereo not drawn) |  | -2.43% (inactive)
48 | COCCCn1nnnc1SCC(=O)N1CCCC1 |  | 12.7% (inactive)
49 | CCC(C)n1nnc2c(=O)oc3ccccc3c21 (stereo not drawn) |  | 9.18% (inactive)
50 | O=C(Cn1nnc(-c2ccccc2)n1)OCc1ccccc1 |  | -13.4% (inactive)
51 | Cc1cc2ccc(OC(=O)c3ccc(N=C(N)N)cc3)cc2oc1=O |  | -7.56% [at 11.4 µM] (inactive)
52 | CN(C)c1ncc2nc(-c3cc(F)cc(F)c3)c(=O)n(CCc3ccccc3)c2n1 |  | -8.92% (inactive)
53 | O=C(Nc1cccc(Cl)c1)N1CCN2C(=O)c3ccccc3C12c1ccccc1 (stereo not drawn) | 10 µM (active) | 
